# Reference: the supplement of paper PMC3334620
# The full ranking holds about 33,000 sequences; the median of “E-score (-0.5 to 0.5)” is about -0.036, and the highest 2% start at about 0.37. What follows is part of a selection rich in the highest values, with near analogues and random picks from the rest.
# Biological target: T1, Yer064c (UniProt P40041)
# T1 sequence: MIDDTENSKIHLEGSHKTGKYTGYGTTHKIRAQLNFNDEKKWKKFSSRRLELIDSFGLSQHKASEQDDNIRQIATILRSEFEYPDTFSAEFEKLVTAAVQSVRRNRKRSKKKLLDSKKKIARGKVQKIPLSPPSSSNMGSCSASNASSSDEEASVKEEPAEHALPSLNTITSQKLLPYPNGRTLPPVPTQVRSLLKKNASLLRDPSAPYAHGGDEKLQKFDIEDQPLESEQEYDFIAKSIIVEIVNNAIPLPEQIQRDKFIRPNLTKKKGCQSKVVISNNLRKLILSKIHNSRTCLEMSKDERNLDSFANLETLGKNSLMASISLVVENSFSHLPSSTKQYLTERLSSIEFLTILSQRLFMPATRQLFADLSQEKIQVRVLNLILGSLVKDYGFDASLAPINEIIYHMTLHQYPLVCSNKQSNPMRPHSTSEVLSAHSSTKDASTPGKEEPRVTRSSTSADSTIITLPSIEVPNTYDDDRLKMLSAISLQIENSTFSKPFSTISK
# Assay: PBM E-score (8-mer binding enrichment) (E-score (-0.5 to 0.5)); higher = stronger / more preferred TF binding
# Conditions: protein concentration: 200 nM; construct: GST-full length
# Method: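 Universal 'all 10-mer' protein binding microarrays (Agilent AMADID 015681) probed with GST-tagged S. cerevisiae TFs (full-length or DBD) made by in vitro transcription/translation (PURExpress), about 100-200 nM. Bound TF was detected with fluorescent anti-GST. Each ungapped 8-mer (which stands for itself and its reverse complement) is scored by the PBM enrichment score (E-score), a modified Wilcoxon-Mann-Whitney statistic from -0.5 to +0.5, computed with the Universal PBM Analysis Suite. Scale: above 0.35 generally sequence-specific binding.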
row,Sequence,PBM E-score
1,AATCCTCG,-0.0311
2,CAAATCTC,0.0434
3,AATCCGGG,-0.239
4,GTGATTTA,0.35
5,ACCGACTC,0.328
6,ACAGTCGT,0.198
7,GATTGGCC,-0.0787
8,CCGGGTAA,-0.0414
9,CGTACGCA,-0.195
10,CCAGAAAG,0.0675
11,ATCTCTAG,-0.0229
12,CTCAAGGC,0.104
13,CAGACTCA,0.396
14,AATGAATT,0.0966
15,CGACTAAG,0.399
16,AGTCACTA,0.469
17,CATATTGG,-0.027
18,ATTCAGCG,-0.0722
19,CGAGACGA,-0.0652
20,CCAGACTC,0.206
21,ATTGAATA,0.169
22,AAAGACTT,0.294
23,ACATGAAT,0.175
24,CTCAATCC,0.146

row,Sequence,PBM E-score
1,GGAGTACA,0.129
2,AAGGGAGA,0.039
3,ACAAGTCC,-0.047
4,ATGTCATG,0.214
5,GCGTCAGC,-0.304
6,ATGGCTCG,0.237
7,CTGCTAAA,-0.141
8,CGCACATC,0.00301
9,TAAAGTCA,0.413
10,ATATCGGC,-0.169
11,AAATGACG,0.0769
12,AACTCGAA,-0.0714
13,CGACTACA,0.351
14,CTCAGATA,0.268
15,ACGGAGTA,-0.0195
16,CTGAATCC,0.235
17,CGCAAGGA,-0.167
18,GGCACGGA,-0.127
19,ACTGATTA,0.343
20,ATTCAGTG,0.214
21,GCTAGTTA,0.00744
22,CGATTAAA,0.249
23,CCATCCTA,0.0627
24,GGGCCCGA,-0.142

row,Sequence,PBM E-score
1,GAGACATA,0.334
2,CCGAGTCG,0.261
3,CTCATGAC,0.381
4,CAGATTCA,0.157
5,CCGACTTA,0.263
6,GAATCACC,0.456
7,TGCATTAA,0.0992
8,GTCATGAA,0.308
9,CCACTCAG,0.0632
10,ACTGTCCG,-0.022
11,AACTAACC,0.0831
12,CCTTAGCG,0.0566
13,TACTACAA,0.119
14,ACTCACAA,0.395
15,CCGAGTCA,0.467
16,AACTGACA,-0.287
17,AAACGGGG,-0.128
18,AGACTAAT,0.389
19,AGCAGAGC,-0.137
20,ATTGGTTG,-0.0268
21,AGTCGATG,0.249
22,AAAGAGCA,-0.0916
23,GAGGACTA,0.369
24,AAGTTCTG,0.0281

row,Sequence,PBM E-score
1,CGACTCCC,0.404
2,AAGGAGTG,-0.187
3,AGCGCTGA,0.0781
4,TAACTCAA,0.263
5,CCATAGTA,0.0975
6,GCGACTCA,0.483
7,CCGTCATC,-0.098
8,GGTGAAAA,-0.106
9,CGAGTCCC,0.24
10,GCCTGGGA,-0.343
11,ATGAGTAC,0.415
12,GTAGTCAC,0.479
13,AGCGCGGG,0.00652
14,TATAGTCA,0.467
15,ACTGACTA,0.447
16,CTAGTCAC,0.461
17,ATACTCAG,0.214
18,AGAGTCTA,0.158
19,AGGGAGTG,-0.175
20,ATATCCAC,-0.0172
21,CACCTTGG,-0.142
22,CGAGTCAC,0.477
